AC50 and outcome data for one compound are collected here from PubChem BioAssay (EPA / NIEHS).

“And” between values parts separate entries of the source, which are not always exact repeats. Identical values can stand only once. Records with an inconclusive call do not appear. Where a structure was tested more than once in an assay, its records may differ in their call. The source made the active and inactive calls. How the source made its calls, unless noted: active means hit-call score of the fitted dose curve at least 0.9, where 1 is the maximum; inactive means score below 0.9.

A short description of experiment [1]: CCTE_Mundy_HCI_Cortical_NOG_NeuriteLength: CCTE's Neurite Outgrowth Assay in rat cortical cells for Neurite Length, Mundy Lab (AID 2284213).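 Further: neurites imaged about 48 to 50 h after chemical exposure began.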 The method, boiled down: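 Neurite length was read by high-content imaging of βIII-tubulin-labelled neurites in rat primary cortical cultures. Activity was fitted relative to DMSO.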
Experiment [2] can be described thus: CCTE_Mundy_HCI_Cortical_Synap_Neur_Matur_NeuriteSpotCountPerNeuron: CCTE's Synaptogenesis and Neurite Maturation Assay in rat cortical cells for Neurite Spot Count per Neuron Count, Mundy Lab (AID 2284215). The method, boiled down: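 Rat primary cortical cultures given AraC at DIV 5, dosed from DIV 7 to DIV 12 with media change. Fixed, stained for MAP2, synaptophysin and Hoechst; neurite-associated synaptophysin puncta per neuron quantified by high-content imaging versus DMSO.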

Experiment [3] can be described thus: CCTE_Mundy_HCI_Cortical_Synap_Neur_Matur_SynapseCount: CCTE's Synaptogenesis and Neurite Maturation Assay in rat cortical cells for Synapse Count, Mundy Lab (AID 2284218). The method, boiled down:
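Synapse count per neuron is measured in rat cortical neurons exposed to chemicals between DIV 7 and DIV 12, with glial growth arrested by AraC at DIV 5. Synaptophysin and MAP2 staining is imaged automatically; activity is fitted relative to DMSO.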

The nature of experiment [4]: CCTE_Mundy_HCI_Cortical_Synap_Neur_Matur_NeuriteCount: CCTE's Synaptogenesis and Neurite Maturation Assay in rat cortical cells for Neurite Count, Mundy Lab (AID 2284222). The method in brief:
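Rat cortical neurons, 96-well; AraC DIV 5; chemical + media change DIV 7; end DIV 12. Fix PFA/Hoechst, anti-MAP2 + anti-synaptophysin IF. HCI neurite count vs DMSO baseline.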

A short description of experiment [5]: CCTE_Mundy_HCI_Cortical_Synap_Neur_Matur_CellBodySpotCount: CCTE's Synaptogenesis and Neurite Maturation Assay in rat cortical cells for Cell Body Spot Count, Mundy Lab (AID 2284223). The method, boiled down:
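Primary rat cortical cultures, AraC added at DIV 5; dosed DIV 7 through DIV 12 […]. Fixed, stained for MAP2 and synaptophysin with Hoechst; cell body-associated synaptophysin puncta per neuron counted by high-content imaging, loss vs DMSO.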

Experiment [6] is described as follows: UKN4_HCS_LUHMES_cell_viability: Viability Assessment in the University of Konstanz (UKN) Leist Lab Neurite Outgrowth Assay in human LUHMES cells (UKN4) (AID 2284232). The method in brief:
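Human dopaminergic-model LUHMES neurons were exposed to chemicals for 24 h after a 2-day differentiation. Viability was scored by imaging Hoechst H-33342 staining, with activity fitted in both directions relative to DMSO controls.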

A short description of experiment [7]: UKN2_HCS_IMR90_cell_viability: Viability Assessment in the University of Konstanz (UKN) Leist Lab Neural Crest Cell Migration Assay in human induced IMR90 Pluripotent Stem Cells (UKN2) (AID 2284233).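 Further: viability of neural crest cells differentiated from IMR90 iPSC measured by calcein-AM fluorescence imaging.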 The method in brief: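 Neural crest cells derived from IMR90 iPSC migrate into a stopper-free zone for 24 h in EGF/FGF medium, then are exposed to compound for 24 h. Viability assessed by calcein-AM and Hoechst staining with high-content imaging, fitted bidirectionally versus DMSO.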

The nature of experiment [8]: CCTE_Mundy_HCI_hNP1_Casp3_7: CCTE's Caspase-Glo 3/7 Assay in human neuroprogenitor cells for Apoptosis, Mundy Lab (AID 2284240). The method, boiled down: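 Luminescent caspase-3/7 readout, 26.5 h post-dose, in human neural progenitor cells from WA09 embryonic stem cells. Cells grew 40–44 h at 37 °C, 5% CO2 before chemical addition. Activity analysed as signal increase over DMSO baseline.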

A short description of experiment [9]: CCTE_Mundy_HCI_hNP1_CellTiter: CCTE's Cell Titer-Glo 2 Assay in human neuroprogenitor cells for Viability, Mundy Lab (AID 2284241; active means hit-call score of the fitted dose curve at least 0.9, where 1 is the maximum). The method in brief:
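Viability read as luminescent ATP content (CellTiter-Glo, 30 min room temperature) twenty-four hours after dosing, relative to DMSO. Cells: WA09-derived hNP1 neuroprogenitors on poly-L-ornithine/laminin, plated 40 to 44 hours before chemical.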

A short description of experiment [10]: CCTE_Mundy_HCI_Cortical_Synap_Neur_Matur_NeuronCount: CCTE's Synaptogenesis and Neurite Maturation Assay in rat cortical cells for Neuron Count, Mundy Lab (AID 2284242; active means hit-call score of the fitted dose curve at least 0.9, where 1 is the maximum;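 further: neuron number from Hoechst nuclei and MAP2 staining by high-content imaging; hits reduce neuron count versus DMSO baseline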). The method in brief:
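Imaging-based neuron count in rat cortical cultures after chemical exposure from DIV 7 to DIV 12, with AraC added at DIV 5. Activity is fitted relative to DMSO.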

Read-out in experiment [11]: Monokine induced gamma interferon (MIG), CXCL9 (gene 4283)
The experiment in a line: BSK_KF3CT_MIG: BioMAP Diversity Plus: KF3CT Assay for Monokine induced gamma interferon (MIG) Biomarker Activity (AID 2284248). The settings on record: primary human keratinocytes with fibroblasts. The method in brief: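 Human keratinocyte–foreskin fibroblast co-culture; MIG measured by ELISA 24 h after chemical dosing, fitted upward versus DMSO. Cytotoxicity was assessed in parallel cultures by SRB total-protein staining read at 560 nm.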

Read-out in experiment [12]: Collagen I, COL1A1 (gene 1277)
The experiment in a line: BSK_hDFCGF_CollagenI: BioMAP Diversity Plus: hDFCGF Assay for Collagen I Biomarker Activity (AID 2284250). Conditions: primary human foreskin fibroblasts. The method, boiled down: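 Cells were primary human foreskin fibroblasts treated for 24 h. Collagen I levels were then determined by ELISA and compared against DMSO controls.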

Read-out in experiment [13]: Interferon-inducible T-cell alpha chemoattractant (ITAC), CXCL11 (gene 6373)
Briefly: BSK_hDFCGF_ITAC: BioMAP Diversity Plus: hDFCGF Assay for Interferon-inducible T-cell alpha chemoattractant (ITAC) Biomarker Activity (AID 2284251). The settings on record: primary human foreskin fibroblasts. The method in brief: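 Primary human foreskin fibroblasts (hDFCGF system) treated for 24 h; I-TAC quantified by ELISA. Gain-direction fitting versus DMSO; parallel SRB staining of total protein flagged overt cytotoxicity.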

Read-out in experiment [14]: Plasminogen activator inhibitor-1 (PAI1), SERPINE1 (gene 5054)
The experiment in a line: BSK_KF3CT_PAI1: BioMAP Diversity Plus: KF3CT Assay for Plasminogen activator inhibitor-1 (PAI1) Biomarker Activity (AID 2284252). The settings on record: primary human keratinocytes with fibroblasts. The method in brief: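 Signal is PAI-1 detected by ELISA in a human skin-derived keratinocyte/fibroblast co-culture, 24 h after dosing; DMSO served as negative control and baseline.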

Read-out in experiment [15]: Interleukin-8 (IL8), CXCL8 (gene 3576)
The experiment in a line: BSK_KF3CT_IL8: BioMAP Diversity Plus: KF3CT Assay for Interleukin-8 (IL8) Biomarker Activity (AID 2284254). The settings on record: primary human keratinocytes with fibroblasts. The method in brief: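 Human keratinocyte/foreskin fibroblast co-culture dosed 24 h; IL-8 measured by ELISA relative to DMSO. Parallel cultures stained with SRB for total protein to flag cytotoxicity.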

Read-out in experiment [16]: Intercellular Adhesion Molecule 1 (ICAM1), ICAM1 (gene 3383)
Briefly: BSK_BE3C_ICAM1: BioMAP Diversity Plus: BE3C Assay for Intercellular Adhesion Molecule 1 (ICAM1) Biomarker Activity (AID 2284278).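 Further: cell-surface ICAM-1 protein level quantified by ELISA.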 Conditions: primary human bronchial epithelial cells. The method, boiled down:
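Measured by ELISA: ICAM-1 expressed by primary human bronchial epithelial cells 24 h after compound treatment, with upward-direction fitting versus DMSO vehicle.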

Read-out in experiment [17]: Interferon-inducible T-cell alpha chemoattractant (ITAC), CXCL11 (gene 6373)
Briefly: BSK_BE3C_ITAC: BioMAP Diversity Plus: BE3C Assay for Interferon-inducible T-cell alpha chemoattractant (ITAC) Biomarker Activity (AID 2284279). The settings on record: primary human bronchial epithelial cells. The method, boiled down:
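ELISA read-out of I-TAC after 24 h chemical dosing of human lung primary bronchial epithelial cells; gain-of-signal fit vs DMSO baseline. Parallel SRB total-protein staining (0.1% SRB, 10% TCA fixation, 560 nm) assessed cytotoxicity.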

Read-out in experiment [18]: Interleukin-8 (IL8), CXCL8 (gene 3576)
The experiment in a line: BSK_BE3C_IL8: BioMAP Diversity Plus: BE3C Assay for Interleukin-8 (IL8) Biomarker Activity (AID 2284280). Conditions: primary human bronchial epithelial cells. The method, boiled down:
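Primary human bronchial epithelial cells (BE3C system) exposed 24 h; IL-8 measured by ELISA and fitted in positive direction versus DMSO. Overt cytotoxicity assessed by SRB total-protein staining in parallel cultures.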

Read-out in experiment [19]: Epidermal growth factor receptor (EGFR), EGFR (gene 1956)
The experiment in a line: BSK_BE3C_EGFR: BioMAP Diversity Plus: BE3C Assay for Epidermal growth factor receptor (EGFR) Biomarker Activity (AID 2284281). Conditions: primary human bronchial epithelial cells. The method, boiled down: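 Human primary bronchial epithelial cells (BE3C system) dosed with chemicals; EGFR measured by ELISA at 24 h, fitted in the positive direction relative to DMSO. Cytotoxicity tracked in parallel cultures by SRB total-protein staining.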

Read-out in the next experiment: KRT18 (gene 3875)
Briefly: BSK_BE3C_Keratin818: BioMAP Diversity Plus: BE3C Assay for Keratin 818 Biomarker Activity (AID 2284282). Conditions: primary human bronchial epithelial cells. The method, boiled down:
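BE3C: human bronchial epithelial primary cells, 24 h exposure, Keratin 8/18 ELISA; DMSO = negative control/baseline; cytotoxicity by parallel SRB stain (0.1% SRB after 10% TCA fixation, 560 nm).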

One may read the AC50 as the midpoint of the concentration-response curve, whichever way the signal moves. Regarding `[Cd+2].[Cl-].[Cl-]`, the AC50 in experiment [1] was 12.4 µM (active); in experiment [2] it was 1.19 µM (active); in experiment [3], 1.25 µM (active); in experiment [4], 2.71 µM (active); in experiment [5] it was 6.06 µM (active); in experiment [6], 8.98 µM (active). Further, the AC50 in [7] was 4.14 µM (active); in experiment [10], 0.728 µM (active); in experiment [11], 33.6 µM (active) and 36.8 µM (active); in [12] it was 1.42 µM (active) and 465 nM (active); in experiment [13], 10 µM (active) and 7.2 µM (active); in experiment [14], 34.5 µM (active) and 29.9 µM (active). Further, the AC50 in experiment [15] is 26.8 µM (active); in [17], 28.9 µM (active) and 31.5 µM (active); in [18] it was 0.0538 µM (active); in [19] it was 31.6 µM (active) and 12.3 µM (active). Besides, the call (in [8]; in experiment [9]; in experiment [15]; in [16]; in [18]; in the experiment with KRT18 (gene 3875)) was inactive.
